# Some compounds were tested as several samples or in several runs, with calls that do not always agree. Active and inactive are the calls of the source. How the source made its calls: active means hit-call score of the fitted dose curve at least 0.9, where 1 is the maximum; inactive means score below 0.9.
# Target: Paired box protein Pax-6 (Homo sapiens) (UniProt P26367)
# Experiment: ATG_Pax6_CIS: Attagene CIS-FACTORIAL HepG2 Assay for human Paired Box 6 (PAX6) (AID 2282956)
# Details: HepG2 CIS-FACTORIAL PAX6 reporter transcription, RNA readout; actives raise or lower the signal
# Method: ATG_CIS is a cell-based, multiplexed-readout assay that uses HepG2, a human liver cell line, with measurements taken at 24 hours after chemical dosing in a 24-well plate.ATG_Pax6_CIS is one of 52 assay component(s) measured or calculated from the ATG_CIS assay. It is designed to make measurements of mRNA induction, a form of inducible reporter, as detected with fluorescence intensity signals by Reverse transcription polymerase chain reaction (RT-PCR) and Capillary electrophoresis technology.Data from the assay component ATG_Pax6_CIS was analyzed into 1 assay endpoint. This assay endpoint, ATG_Pax6_CIS, was analyzed with bidirectional fitting relative to DMSO as the negative control and baseline of activity. Using a type of inducible reporter, measures of mRNA for gain or loss-of-signal activity can be used to understand the reporter gene at the transcription factor-level as they relate to the gene PAX6. Furthermore, this assay endpoint can be referred to as a primary readout, because this assay has produced multiple assay endpoints where this one serves a reporter gene function. To generalize the intended target to other relatable targets, this assay endpoint is annotated to the dna binding intended target family, where the subfamily is paired box protein.
# Human liver HepG2 cells are transiently transfected with multiple reporter transcription units (MRTUs) in 6-well plates using FuGene 6 reagent (Roche; 3 ml FuGene/1 mg DNA). The MRTU constructs are regulated by a cis-regulating element (promoter). […] A major difference between the CIS and TRANS system is that in CIS activities of endogenous TFs are measured, whereas the TRANS assay evaluates changes in activities of exogenous, chimeric NR-Gal4 proteins. […] At the end of 24 hour incubation, total RNA was isolated using TriZol reagent (Invitrogen). The isolated RNA is then reverse-transcribed using oligo(dT) primer and Mo-MLV reverse transcriptase (Invitrogen) with DNAse I (Ambion) treatment for 30 min. The one-tenth of the produced cDNA was amplified by PCR using Taq DNA polymerase (Invitrogen) and two reporter sequence-specific primers. The PCR products were fluorescently labeled by primer extension with 6-arboxyfluorescein (6-FAM) 5'-labeled reporter sequence-specific primer (2 min at 95 C, 20 s at 68 C and 10 min at 72 C) and these products were digested with 5U of HpaI (New England Biolabs) for 2h at 37 C. The fragments were purified using Qiaquick PCR columns (Qiagen), analyzed on an ABI 3130xL genetic analyzer (Applied Biosystems) with peak positions identified by using a set of X-rhodamine (ROX)-labeled MapMarker1000 molecular weight standards (BioVentures). The raw capillary electrophoresis data was processed using Attagraph software (Attagene).
# Chain of Paired box protein Pax-6 (Homo sapiens) (P26367 whole entry, looked up): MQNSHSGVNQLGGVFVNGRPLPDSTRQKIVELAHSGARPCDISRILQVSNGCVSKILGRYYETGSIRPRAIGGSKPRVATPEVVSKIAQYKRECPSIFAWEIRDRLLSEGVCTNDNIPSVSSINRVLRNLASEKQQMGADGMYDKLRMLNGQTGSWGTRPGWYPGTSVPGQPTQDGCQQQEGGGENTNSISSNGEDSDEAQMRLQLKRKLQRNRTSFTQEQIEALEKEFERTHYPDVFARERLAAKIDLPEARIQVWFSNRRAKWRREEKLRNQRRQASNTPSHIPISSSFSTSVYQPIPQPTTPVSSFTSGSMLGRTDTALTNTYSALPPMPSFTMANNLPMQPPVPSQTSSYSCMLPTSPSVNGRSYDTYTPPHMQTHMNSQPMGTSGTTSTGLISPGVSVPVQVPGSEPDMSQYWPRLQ
Compound,outcome,AC50
CC1COC(Cn2cncn2)(c2ccc(Oc3ccc(Cl)cc3)cc2Cl)O1 (stereo not given),inactive,
O=C(O)COc1nc(Cl)c(Cl)cc1Cl,inactive,
N#Cc1cc(Br)c(O)c(Br)c1,inactive,
CCOC(=O)C(Cl)Cc1cc(-n2nc(C)n(C(F)F)c2=O)c(F)cc1Cl (stereo not given),inactive,
CCCC1COC(Cn2cncn2)(c2ccc(Cl)cc2Cl)O1 (stereo not given),inactive,
O=C(O)c1nc(Cl)ccc1Cl,inactive,
COc1nc(C)nc(NC(=O)NS(=O)(=O)c2ccccc2Cl)n1,inactive,
N#Cc1nn(-c2c(Cl)cc(C(F)(F)F)cc2Cl)c(N)c1S(=O)C(F)(F)F (stereo not given),inactive,48.4 µM (active)
C=CC1(C)OC(=O)N(c2cc(Cl)cc(Cl)c2)C1=O (stereo not given),inactive,
C=CCC1=C(C)C(OC(=O)C2C(C=C(C)C)C2(C)C)CC1=O (stereo not given),inactive,64.5 µM (active) [middle of 4 runs]
CCCCOC(=O)c1ccccc1C(=O)OCCCC,inactive,
COc1ccc(C(c2ccc(OC)cc2)C(Cl)(Cl)Cl)cc1,inactive,
CS/C(C)=N/OC(=O)N(C)SN(C)C(=O)O/N=C(\C)SC,inactive,
CCOc1cc(Oc2ccc(C(F)(F)F)cc2Cl)ccc1[N+](=O)[O-],inactive,
CC(C)C1(C)N=C(c2nc3ccccc3cc2C(=O)O)NC1=O (stereo not given),inactive,
COc1cnc(OC)n2nc(NS(=O)(=O)c3c(OCC(F)F)cccc3C(F)(F)F)nc12,inactive,
CCCCNC(=O)OCC#CI,inactive,32.7 µM (active)
CCCN(CCC)c1c([N+](=O)[O-])cc(S(N)(=O)=O)cc1[N+](=O)[O-],inactive,

Compound,outcome,AC50
COP(N)(=O)SC (stereo not given),inactive,
Cc1ccc(-c2c(Cl)nc(C#N)n2S(=O)(=O)N(C)C)cc1,inactive,
Cc1c(F)c(F)c(COC(=O)C2C(/C=C(\Cl)C(F)(F)F)C2(C)C)c(F)c1F (stereo not given),inactive,
Fc1ccc(Oc2ccnc3cc(Cl)cc(Cl)c23)cc1,inactive,
C=CCC1=C(C)[C@@H](OC(=O)[C@@H]2[C@@H](C=C(C)C)C2(C)C)CC1=O,inactive,
Oc1ccccc1-c1ccccc1,inactive,57.7 µM (active)
CO/C=C(/C(=O)OC)c1ccccc1Oc1cc(Oc2ccccc2C#N)ncn1,inactive,
CC(Oc1ccc(Cl)cc1Cl)C(=O)O (stereo not given),inactive,
N#CC(CCc1ccc(Cl)cc1)(Cn1cncn1)c1ccccc1 (stereo not given),inactive,
OC(c1ccc(Cl)cc1)(c1cncnc1)c1ccccc1Cl (stereo not given),inactive,
COC(=O)C(C)Oc1ccc(Oc2ccc(Cl)cc2Cl)cc1 (stereo not given),inactive,
O=C(Nc1ccccc1)Nc1ccnc(Cl)c1,inactive,
C#CCOS(=O)OC1CCCCC1Oc1ccc(C(C)(C)C)cc1 (stereo not given),inactive,
CCCCNC(=O)n1c(NC(=O)OC)nc2ccccc21,inactive,
CON(C)C(=O)Nc1ccc(Cl)c(Cl)c1,inactive,
COc1nc(NC(C)C)nc(NC(C)C)n1,inactive,
CC(C)(C)c1ccc(CSc2cnn(C(C)(C)C)c(=O)c2Cl)cc1,inactive,
CCc1nn(C)c(C(=O)NCc2ccc(C(C)(C)C)cc2)c1Cl,inactive,

# Source: PubChem BioAssay (EPA / NIEHS)
